Assay outcomes (PubChem)
D1 ag = activates the human D1 dopamine receptor; HEK293 T-REx D1 cells, calcium flux, agonist mode; activation, % at 2 µM; hit rate 1% among 360,000
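Inducible HEK293 T-REx D1 cells, force-coupled to calcium signalling, were plated at 4000 cells/well with tetracycline and held overnight at 30 C. After no-wash calcium dye loading, compound-evoked calcium rise over 180 s flagged agonists.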
TRHR agonist = agonists of human TRH receptor. AID 493084. TRHR cells, calcium flux fluo-8, FDSS agonist mode. hit rate 0.18% among 360,000. activation, % at 2 µM
Target sequence (P34981 whole entry, looked up): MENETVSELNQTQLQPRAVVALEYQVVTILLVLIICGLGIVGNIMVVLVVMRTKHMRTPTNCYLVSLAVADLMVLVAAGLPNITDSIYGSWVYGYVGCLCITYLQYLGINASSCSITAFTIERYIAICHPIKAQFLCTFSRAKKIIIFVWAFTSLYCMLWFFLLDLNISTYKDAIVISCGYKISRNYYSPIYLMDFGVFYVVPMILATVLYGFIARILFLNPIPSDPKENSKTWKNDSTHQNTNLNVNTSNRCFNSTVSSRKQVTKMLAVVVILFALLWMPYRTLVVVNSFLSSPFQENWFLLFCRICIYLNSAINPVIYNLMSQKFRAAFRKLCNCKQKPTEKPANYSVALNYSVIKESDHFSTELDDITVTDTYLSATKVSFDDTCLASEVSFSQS
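In this calcium-flux screen, cells bearing human TRHR are dye-loaded with fluo-8, baselined for 10 cycles, then exposed to library compounds; positive kinetic calcium responses during the agonist phase mark hits, with TRH as control.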
D1 potentiator = potentiators of human D1 dopamine receptor | HEK293 TREx D1 cells, calcium flux, dopamine EC20 potentiation | potentiation, % at 10 µM | hit rate 0.036% among 360,000 | AID 504651; in the data active means potentiation above about 30%
D1 antag = antagonists of human D1 dopamine receptor; activity change, negative = inhibition, % at 10 µM; P21728; HEK293 TREx D1 cells, calcium flux, dopamine EC80; hits give low values; hit rate 3.2% among 360,000; in the data active means activity change below about -30%
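Tetracycline-induced HEK293 Trex D1 cells, force-coupled to calcium, dye-loaded; compounds added and read 180 s, then EC80 dopamine added and calcium flux tracked kinetically another 180 s.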
TRHR enhancer = allosteric enhancers of human TRH receptor; P34981; TRHR cells, fluo-8 calcium fluorescence, EC20 TRH enhancement; enhancement, % at 2 µM; hit rate 0.66% among 360,000; in the data active means enhancement above about 30%
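TRHR-expressing cells loaded with fluo-8 calcium dye were read kinetically (ex 480/em 530) during compound addition, then stimulated with an EC20 of TRH (10 nM final). Enhancement of the Gq-mediated intracellular calcium response was scored.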
Of the large screens only hits and unclear results are named; the others gave an inactive call; ! = a repeat was not active. An excerpt weighted towards active compounds, which were near 4.7% of everything screened. Unless noted, no stated cut-off is given here; in the data, active means activation above about 30%; inactive means the rest.

COc1cc(OC)cc(-c2nnc(SCc3ccc(C(=O)O)cc3)o2)c1	none
O=C(CCCCN1CCCCC1)c1ccc2c(c1)Cc1ccccc1-2	D1 ag 31, D1 antag -36
CCC(=O)N1CCc2cc(S(=O)(=O)NCCC(=O)Nc3ccc(OC)c(OC)c3)ccc21	D1 antag -40
CN(CC(=O)Nc1ccc(N2CCOCC2)cc1)C(=O)c1cn(-c2ccccc2)nc1-c1ccccc1	none
CC(=O)c1c(C)[nH]c(C(=O)COC(=O)c2ccc(Cl)nc2)c1C	D1 antag -41
Cc1cccc(NC(=O)c2ccc(C(=O)c3ccccc3)cc2)n1	D1 antag -34.6
COc1ccc(CCC(=O)NCCS(=O)(=O)N2CCN(c3ccccc3OC)CC2)cc1	D1 antag -33
Cc1ccc2oc(=O)c3cnn(CC(=O)N4CCN(c5cc(Cl)ccc5C)CC4)c3c2c1	none
Cc1ccc(Cn2nc(C)c(NC(=O)CSc3nc4c(c(C(F)(F)F)n3)CCc3ccccc3-4)c2C)cc1	D1 antag -86
Nc1nc(Nc2ccccc2)nc(NCc2ccco2)c1[N+](=O)[O-]	none
COc1cccc(-n2c(SCC(=O)N3CCCc4ccccc43)nc3c([nH]c4ccccc43)c2=O)c1	D1 antag -35
COC(=O)/C=C(\C)NC(=O)c1cccs1	none
COc1ccc(NC2=NC3(CCCCC3)N=C(N)N2)cc1	D1 antag -87
Cc1ccc2nc3sc(C(=O)Nc4ccc(N5CCOCC5)cc4)c(N)c3cc2c1	D1 ag 39
COc1ccccc1NC(=O)c1ccc(COc2ccc(C)c(C)c2)o1	none
O=C1C=C(c2ccc(-c3ccccc3)cc2)C[C@@H](c2ccc(Cl)cc2)C1	D1 antag -36
CCOc1ccc(C(=O)NCC(=O)NCC2CCCCC2)cc1OCC	D1 antag -34
O=C(CCN1C(=O)c2ccccc2Sc2ncccc21)Nc1ccc(F)cc1F	none
COc1cc(OC)c(N(C)C(=O)CCNC(=O)Cn2cnc3ccccc3c2=O)cc1Cl	TRHR enhancer 30.1!
CCCCCCCCCCCCOC(=O)C[N+](C)(C)C	D1 ag 44, D1 antag -35
COc1ccc(CNC(=O)c2ccc(-c3nc(CSc4ccccc4)c(C)o3)cc2)cc1	none
O=C(COc1cc(Cl)c(Cl)cc1Cl)Nc1cccc(O)c1	none
O=C(CN1CCCc2ccccc21)N1CCc2ccccc21	none
COc1cccc(CNS(=O)(=O)c2cc3c(cc2C)NC(=O)CO3)c1	D1 antag -32.4
CCOC(=O)C1(CCc2ccccc2)CCN(Cc2cc(OC)c(OC)cc2OC)CC1	D1 antag -37
Cc1ccc(C(=O)Nc2ccc(N3CCOCC3)cc2N2CCOCC2)cc1	D1 antag -69
CCCC(=O)N(C1CC(C)C(C#N)(C#N)C1(C#N)C#N)N(C)C (stereo not given)	D1 antag -36
Cc1cc(/C=C2\SC(=O)NC2=O)c(C)n1-c1ccc(N2CCOCC2)cc1	none
COc1ccccc1Nc1nc2ccc(Cl)cc2nc1-n1nc(C)cc1C	none
COc1ccc(-n2ncc3c2CC(C)(C)CC3NC(=O)CCN2CCCCC2=O)cc1 (stereo not given)	none
CC(=O)c1ccc(NS(=O)(=O)c2cccc(S(=O)(=O)c3ccc(Cl)cc3)c2)cc1	none
COc1ccc(C)cc1-n1nnnc1SCC(=O)NC(=O)NCc1ccco1	D1 antag -37
COc1ccc2c(Cl)c(C(=O)N/N=C/c3ccc4c(c3)OCO4)sc2c1	none
CCOC(=O)C1=C(COC(=O)COc2ccc(C#N)cc2)NC(=O)NC1C (stereo not given)	none
O=C(COC(=O)/C=C/c1ccc(F)cc1)Nc1ccc2[nH]c(=O)[nH]c2c1	none
Cc1cc(C)cc(NC(=O)OCCN2CCN(Cc3ccccc3)CCC2=O)c1	D1 antag -32
CC1=C(C(=O)OCc2ccccc2)C(c2ccc(Cl)cc2)NC(=O)N1CCCC(=O)O (stereo not given)	none
COc1ccc([S+](=O)([O-])N2CCN([S+](=O)([O-])c3ccc4c(c3)OCCO4)CC2)c(OC)c1	none
CCN(CC)CCn1c2c(c(SCC(=O)Nc3cccc(C(F)(F)F)c3)nc1=O)CCC2	D1 ag 48 (no result: D1 antag)
CCOC(=O)C1CCC/C1=N\NC(=O)CN(c1cc(OC)ccc1OC)S(=O)(=O)c1ccccc1 (stereo not given)	none
C/C=C/c1ccc(OCCCCN2CCN(CC)CC2)c(OC)c1	D1 antag -32.7
COc1cccc(CNC(=O)c2[nH]c3cc(C)ccc3c2Sc2ccccc2)c1	none
N#C/C(=C\c1ccc([N+](=O)[O-])o1)c1nc2ccccc2[nH]1	D1 ag 41
Cc1ccccc1SCC(=O)OCC(=O)NCCNC(=O)COC(=O)CSc1ccccc1C	none
COc1ccc(NC(=O)c2oc3ccc(S(=O)(=O)N4CCCCC4)cc3c2C)cc1	none
Cc1cc(=O)n2nc(N3CCCC(C(=O)Nc4ccc(C)c(C)c4)C3)sc2n1 (stereo not given)	D1 antag -59.3
Cc1ccc(Cl)cc1N1CCN(C(=O)c2cc(S(=O)(=O)N3CCC(C)CC3)cn2C)CC1	none
NC(=O)c1cccc(C[C@H](C(=O)O)N2C(=O)c3ccc(C(=O)O)cc3C2=O)c1	none
Cc1[nH]nc2c1C(c1ccc(-c3ccc(Cl)cc3)o1)C(C#N)=C(N)O2 (stereo not given)	TRHR enhancer 31.0
COc1ccc(NC(=O)C2CCCN(CCCc3ccccc3)C2)cc1OCC(C)C (stereo not given)	D1 ag 90.0
Cc1ccc2oc(=O)c3cc(C(=O)N4CCN(c5ccccc5F)CC4)sc3c2c1	none
Oc1ccc(C[C@@H]2CNCCN2CCc2cc(C(F)(F)F)cc(C(F)(F)F)c2)cc1	D1 ag 40
Cc1sc(N/N=C/c2cccnc2)nc1-c1ccc(Cl)cc1	D1 antag -33
O=C(Cc1c(F)c(F)c(F)c(F)c1F)Nc1nc(-c2ccccc2)cs1	D1 ag 36
CCCCCc1c2c(cc(O)c1C(=O)O)OC(=O)c1c(cc(OC)cc1C(=O)CCCC)O2	D1 antag -31
O=C(CCN1CCCCCC1)c1ccccc1	none
CCOC(=O)c1noc2nc(C)n(Cc3cccc(C#N)c3)c(=O)c12	none
COc1cccc(CNS(=O)(=O)c2cc3c(cc2Cl)NC(=O)CO3)c1	none
CN(C(=O)COC(=O)c1ccc([N+](=O)[O-])cc1)c1ccccc1	none
COc1ccc(NC(=O)CN2C(=O)CC(C)(C)S(=O)(=O)c3ccccc32)cc1	D1 antag -33.1
CCn1nnnc1SCC(=O)NCc1ccco1	none
Cn1c(SCC(=O)NCc2ccco2)nnc1-c1ccccc1	D1 antag -53
CSc1cccc(Nc2cc(C(=O)NCCCN(C)c3ccccc3)c3ccccc3n2)c1	none
